Among the data in ChEMBL document CHEMBL3988442, “University of Dundee, Small-Polar-MMV Screening Library” (2021) are Percent Effect values, retold here.

Molecules are shown by their SMILES. Results with a measured potency or affinity are listed apart.

The target of the test is T1, Ubiquitin-activating enzyme e1, putative (Leishmania donovani (strain BPK282A1)) (UniProt E9BSI1).
T1 sequence (whole entry): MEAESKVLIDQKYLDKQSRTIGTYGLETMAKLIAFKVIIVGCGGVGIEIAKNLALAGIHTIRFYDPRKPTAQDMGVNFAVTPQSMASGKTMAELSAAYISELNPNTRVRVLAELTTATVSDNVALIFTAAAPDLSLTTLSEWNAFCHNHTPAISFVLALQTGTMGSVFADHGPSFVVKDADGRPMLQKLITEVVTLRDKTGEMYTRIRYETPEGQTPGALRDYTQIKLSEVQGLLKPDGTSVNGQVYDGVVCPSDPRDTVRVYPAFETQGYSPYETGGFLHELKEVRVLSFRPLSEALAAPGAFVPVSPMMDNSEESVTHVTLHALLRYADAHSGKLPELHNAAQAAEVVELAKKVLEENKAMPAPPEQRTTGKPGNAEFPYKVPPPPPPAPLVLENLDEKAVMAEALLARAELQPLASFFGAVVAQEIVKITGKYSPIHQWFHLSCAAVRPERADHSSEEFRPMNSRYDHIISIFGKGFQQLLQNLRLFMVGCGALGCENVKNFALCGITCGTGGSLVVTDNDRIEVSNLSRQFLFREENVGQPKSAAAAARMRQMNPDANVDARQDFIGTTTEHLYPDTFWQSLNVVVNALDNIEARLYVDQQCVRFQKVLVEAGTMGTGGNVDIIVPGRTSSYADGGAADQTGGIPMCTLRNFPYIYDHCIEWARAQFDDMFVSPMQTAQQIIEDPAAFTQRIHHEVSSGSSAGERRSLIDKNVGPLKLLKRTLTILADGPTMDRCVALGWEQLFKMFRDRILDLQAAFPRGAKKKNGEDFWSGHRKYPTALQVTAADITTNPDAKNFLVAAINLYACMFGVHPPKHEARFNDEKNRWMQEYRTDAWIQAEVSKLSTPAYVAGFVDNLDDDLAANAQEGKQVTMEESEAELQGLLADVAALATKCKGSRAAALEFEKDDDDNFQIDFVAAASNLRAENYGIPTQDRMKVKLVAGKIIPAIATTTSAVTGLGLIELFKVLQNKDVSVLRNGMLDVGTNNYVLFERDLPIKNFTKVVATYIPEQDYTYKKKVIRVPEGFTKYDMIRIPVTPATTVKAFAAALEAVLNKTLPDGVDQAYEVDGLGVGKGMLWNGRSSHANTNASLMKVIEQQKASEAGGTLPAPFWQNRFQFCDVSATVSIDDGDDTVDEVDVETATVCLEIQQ
Put plainly: Leishmania donovani Ubiquitin Activating Enzyme (LdE1). It is filed as functional. The arrangement: scale not given: direction of the effect not stated beside the values. The following applies: 30 µM.
With `CCn1nc(C(=O)N2CCCC(n3cncn3)C2)ccc1=O` (centres undefined), the Percent Effect turned out to be 5.2%.
Then `CNc1nc(C)c(C(=O)N2CCCCC2CN2CCCCCC2)s1` (centres undefined), with 21.3%; and `CCOCC(=O)N1C[C@@H](O)[C@H](N(C)Cc2ccc(OC)cc2)C1`, with 4.05%; and `c1cnc(NCc2ncn3c2CN(Cc2cccnc2)CCC3)nc1`, with 2.7%.
Then `O=C1CCSCC(C(=O)N2CCOCC2)N1` (centres undefined), with 2.74%; and `O=C(COCc1nc(-c2ccncc2)no1)N1CCCCCC1`, with 5.2%; and `CCc1csc(C2CCCN(C(=O)c3cnn(CC)c3)C2)n1` (centres undefined), with -2.63%.
For `COc1ccc(CCC(=O)Nc2cccnc2N2CCCC2)cc1Br`, the Percent Effect worked out at 8.11%.
For `CC(=O)c1ccc(N2CCCC(CO)(CCOc3ccccc3)C2)nc1` (centres undefined) the value was 10.4%; for `c1cncc(C2COC3(CCN(CC4CC4)CC3)C2)c1` (centres undefined), 5.41%.
For the compound `Cc1ccc2c(n1)N(CCn1cccn1)CCN(C(=O)NC1CC1)C2`, the Percent Effect is 10.8%.
For the compound `Cc1cnn(C2CCCN(C(=O)c3cnc4ccccc4n3)C2)c1` (centres undefined), the Percent Effect is 5.41%.
Then `CCCc1cc(=O)n(CC(N)=O)c(-n2nc(C)cc2C)n1`, with 7.79%; and `Cc1cc(C)n(C2CCCN(C(=O)c3cc(C4CC4)on3)C2)n1` (centres undefined), with 5.2%; and `Cc1ccc(Nc2nccc(C3CCCN(CC(=O)N(C)C)C3)n2)nc1` (centres undefined), with 5.33%.
With `CC(C)c1cccc(CSc2nnc(CN3CCCC3=O)o2)n1`, the Percent Effect was -2.67%.
Take `N#Cc1ccc(OCCN2CCc3c(ncn3C3CC3)C2)cc1`: the Percent Effect came to 23.4%.
Then `O=C(NCc1nncn1-c1ccccc1)C1CC(=O)N(CC2CC2)C1` (centres undefined), with 5.41%.
Then `CCc1nccn1C1CCCN(C(=O)Cc2n[nH]c3ccccc23)C1` (centres undefined), with 3.8%; and `CN(Cc1ccsc1)C(=O)c1cccc(NS(C)(=O)=O)c1`, with 20.8%; and `CNC(=O)CS(=O)(=O)Cc1coc(-c2ccc(OC)cc2)n1`, with 2.7%.
For `CC(C)CS(=O)(=O)CC(=O)N(C)Cc1ccc(OC(F)F)cc1` the value was 2.7%; for `CN(Cc1ccccn1)C1COC2(CCN(Cc3cccnc3)CC2)C1` (centres undefined), 16%; for `COc1ccc(C2=C(C)C(N3CCc4ccccc4C3)=NS2(=O)=O)cc1`, -7.79%.
For `Cn1c(C2CC2)nc2c1CCN(CC(=O)Nc1nncs1)C2`, the Percent Effect is -2.6%.
Then `Cc1cccc(CN2CCN(Cc3ccccc3)CC(O)C2)n1` (centres undefined), with 0%; and `CCn1cc(CN2CCCN(C(=O)C3=NN(C)C(=O)CC3)CC2)cn1`, with 18.2%; and `O=C(CN1CCc2cncnc2C1)NCCOc1ccccc1`, with 21.1%.
For the compound `Cc1ncsc1C(=O)N(C)CCc1ccncc1`, the Percent Effect amounted to 2.63%.
Then `N#Cc1cccc(CS(=O)(=O)NCC(O)Cc2ccccc2)c1` (centres undefined), with -2.67%.
For `Cc1ccc(-c2nc(CN3CCc4nn(C)c(=O)cc4C3)co2)cc1` the value was 35.1%; for `Cc1cc(C)n(CC2CCCN2CC(=O)N(C)C)n1` (centres undefined), -2.7%; for `CN(C)S(=O)(=O)N1CCC(Oc2ccc(C#N)cc2)CC1`, 1.39%.
Then `CC(C)c1cc(NC(=O)CN2CCc3cncnc3C2)on1`, with 10.4%; and `CCc1nc(CN(Cc2cccs2)CC2CCCO2)no1` (centres undefined), with -11.4%; and `CCCN1CC(C(=O)Nc2ccccn2)CC1=O` (centres undefined), with 0%.
As for `Cc1cnn(CCNCc2ccc(F)cc2Cl)c1`, the Percent Effect was found to be 8.11%.
With `O=C(c1ccn(-c2cccc(F)c2)n1)N1CCCC(n2cccn2)C1` (centres undefined), the Percent Effect turned out to be 2.6%.
Then `N#Cc1ccnc(N2CCN(C(=O)Cc3ccc4c(c3)CCO4)CC2)c1`, with 21.1%.
